This passage reports growth results from PubChem BioAssay (NCI).

Compounds without any hit were thinned out: in the full panel of roughly 83,000, 20% have a hit.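 The test compound was applied at a single concentration to cells in 96-well plates for 48 hours, and percent growth was recorded.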 A number with no mark means an inactive call. Active and inactive are the calls of the source. How the source made its calls: active means growth percent below 10; inactive means the rest.

Some test systems named below: HCT-15 colon; HT29 colon; SNB-75 CNS; SNB-19 CNS; U251 CNS; PC-3 prostate; SK-MEL-5 melanoma; UACC-62 melanoma; LOX IMVI melanoma; SK-MEL-28 melanoma.
Assay in all cases: NCI-60 one-dose screen, 48 h (100 = growth as untreated, 0 = no growth, -100 = all killed)
What all share (conditions): 10 µM unless noted

With `CN(C)c1ccc(-c2ccc3[nH]c(=O)nc(-c4ccccc4)c3c2)cn1`, the growth is 28.1% in the test on HCT-15 colon; 14.1% in the test on HT29 colon; 27.9% with SNB-75 CNS; 50.4% in the test on SNB-19 CNS; 38.1% in the test on U251 CNS; 47.2% in the test on PC-3 prostate. The growth was 39.6% with SK-MEL-5 melanoma, 48.5% in the test on UACC-62 melanoma, 38.5% in the test with LOX IMVI melanoma and 55.8% in the test on SK-MEL-28 melanoma.

Consider `COc1ccc2c(c1)CCCN2c1c2ccccc2nc2ccccc12`, for which the growth with HCT-15 colon is 12.5%; in the test on HT29 colon it was 8.43% (active); with SNB-75 CNS it was 0.187% (active); in the test on SNB-19 CNS it was 34.6%; in the test with U251 CNS, 14.1%; in the test with PC-3 prostate, 15.9%. Further, the growth with SK-MEL-5 melanoma was 2.04% (active); in the test with UACC-62 melanoma, 5.34% (active); in the test with LOX IMVI melanoma, 12.2%; in the test on SK-MEL-28 melanoma, 47%.

On to `N#C/C(=C\c1ccc(Br)cc1)n1nnc2cc(F)c(F)cc21`, for which the growth in the test on HCT-15 colon is 11.1%; with HT29 colon, 13.2%; in the test with SNB-75 CNS, 12.8%; in the test on SNB-19 CNS it was 50.5%; with U251 CNS it was 30%; in the test with PC-3 prostate it was 31.2%. The growth with SK-MEL-5 melanoma is 44.8%; in the test with UACC-62 melanoma, 13.3%; in the test on LOX IMVI melanoma, -49.1% (active); in the test with SK-MEL-28 melanoma it was 42.8%.

For the compound `COc1cc(/C=N/n2c(CN3CCOCC3)nc3ccccc3c2=O)cc(OC)c1OC`, the growth is 106% in the test on HCT-15 colon; 103% in the test on HT29 colon; 94.4% in the test with SNB-75 CNS; 95.7% in the test with SNB-19 CNS; 98.7% in the test on U251 CNS; 101% with PC-3 prostate. For the same compound, the growth is 101% in the test with SK-MEL-5 melanoma, 97.6% with UACC-62 melanoma, 100% in the test on LOX IMVI melanoma and 99.3% with SK-MEL-28 melanoma.

Regarding `COC(=O)[C@]12CC[C@@H](C)[C@H](C)[C@@H]1C1=CC[C@@H]3[C@@]4(C)C(C=O)=C[C@@](C)(COS(C)(=O)=O)[C@@H]4C(=O)C[C@@]3(C)[C@]1(C)CC2`, the growth in the test on HCT-15 colon was 21.4%; in the test on HT29 colon, 26.9%; in the test on SNB-75 CNS, 38.7%; with SNB-19 CNS, 41.7%; with U251 CNS, 26%; in the test with PC-3 prostate, 12%. Further, the growth was 63.8% in the test on SK-MEL-5 melanoma, 38.6% in the test with UACC-62 melanoma, 35.7% in the test with LOX IMVI melanoma and 74.2% in the test on SK-MEL-28 melanoma.

With `COc1ccc2[nH]c(O)c(/C=c3/cc4c(c(-c5cc(OC)c(OC)c(OC)c5)n3)=Nc3ccccc3-4)c2c1`, the growth in the test on HCT-15 colon was 46.8%; with HT29 colon, 35%; in the test on SNB-75 CNS it was 78.8%; with SNB-19 CNS, 84.4%; in the test with U251 CNS it was 61.4%; in the test on PC-3 prostate, 44.7%. The growth with SK-MEL-5 melanoma is 52.2%; with UACC-62 melanoma, 80.7%; in the test on LOX IMVI melanoma it was 64.8%; in the test with SK-MEL-28 melanoma, 83.1%.

Take `C[n+]1cccc(CC(=O)NO)c1`: the growth was 112% in the test with HCT-15 colon; 99.7% with HT29 colon; 92.6% with SNB-75 CNS; 102% in the test on SNB-19 CNS; 87.6% in the test with U251 CNS; 95.5% in the test with PC-3 prostate. In addition, the growth in the test with SK-MEL-5 melanoma is 96.4%; in the test with UACC-62 melanoma, 92.9%; in the test on LOX IMVI melanoma it was 98%; in the test on SK-MEL-28 melanoma, 113%.

As to `COc1ccc(-c2csc(C3=C(O)CN(CCCN4CCCC4=O)C3=N)n2)cc1OC`, the growth in the test on HCT-15 colon was 94%; in the test with HT29 colon, 114%; in the test on SNB-75 CNS, 106%; with SNB-19 CNS, 93.8%; in the test on U251 CNS it was 99%; in the test with PC-3 prostate, 83.5%. Besides, the growth in the test with SK-MEL-5 melanoma was 89.2%; in the test with UACC-62 melanoma, 103%; in the test with LOX IMVI melanoma, 93.5%; in the test on SK-MEL-28 melanoma, 124%.

Turning to `O=C1/C(=C/c2ccc(Br)cc2)C=C(c2ccccc2)N1CCc1ccccc1`, the growth in the test with HCT-15 colon is 69.7%; with HT29 colon, 32.5%; with SNB-75 CNS, -34.3% (active); in the test with SNB-19 CNS, 6.97% (active); in the test with U251 CNS it was 6.97% (active); in the test with PC-3 prostate, 22.1%. The growth with SK-MEL-5 melanoma was 77.1%; in the test with UACC-62 melanoma, 46.6%; in the test on LOX IMVI melanoma, 42.2%; with SK-MEL-28 melanoma it was 70.2%.

For `COC(=O)[C@]12CC[C@@H](C)[C@H](C)[C@@H]1C1=CC[C@@H]3[C@@]4(C)C(C=O)=C[C@@](C)(COC(=O)/C=C/c5ccccc5)[C@@H]4[C@H](O)C[C@@]3(C)[C@]1(C)CC2`, the growth in the test on HCT-15 colon is 2.39% (active); in the test with HT29 colon, -22.9% (active); with SNB-75 CNS, 2.38% (active); in the test with SNB-19 CNS, 49.4%; in the test on U251 CNS it was 2.16% (active); with PC-3 prostate it was 12%. In addition, the growth in the test on SK-MEL-5 melanoma is -64.4% (active); with UACC-62 melanoma it was -29.7% (active); in the test on LOX IMVI melanoma, -95.5% (active); in the test on SK-MEL-28 melanoma, -12.5% (active).

Take `CCN(CC)c1ccc(C(=O)c2ccc(N(CC)CC)cc2)cc1`: the growth is 27.4% in the test on HCT-15 colon; 4.92% (active) in the test on HT29 colon; -11.9% (active) with SNB-75 CNS; 38.7% in the test on SNB-19 CNS; 20.8% in the test with U251 CNS; 26.4% in the test on PC-3 prostate. The growth in the test with SK-MEL-5 melanoma was 23.7%; in the test with UACC-62 melanoma, 37.6%; with LOX IMVI melanoma, 32.6%; with SK-MEL-28 melanoma, 51.3%.

As to `O=C(Nc1cccc2c(O)c(N=Nc3ccc(S(=O)(=O)Nc4nccs4)cc3)cc(N=Nc3ccc(S(=O)(=O)Nc4nccs4)cc3)c12)C(Cl)Cl`, the growth was 60.2% in the test with HCT-15 colon; 62.8% in the test on HT29 colon; 83% in the test on SNB-75 CNS; 73.6% in the test on SNB-19 CNS; 63.1% in the test with U251 CNS; 15.7% in the test with PC-3 prostate. The growth in the test with SK-MEL-5 melanoma was 85.2%; with UACC-62 melanoma, 89%; with LOX IMVI melanoma, 66.7%; with SK-MEL-28 melanoma, 82.9%.

As to `CCCCCCCCCCCCCCCCCCOc1ccccc1CC(=O)OCCC[N+](C)(C)C`, the growth in the test with HCT-15 colon is 78.7%; in the test with HT29 colon, 40%; with SNB-75 CNS, 40.6%; in the test on SNB-19 CNS it was 34.2%; in the test with U251 CNS, 24.2%; in the test on PC-3 prostate it was 36.8%. In addition, the growth with SK-MEL-5 melanoma was 43.2%; with UACC-62 melanoma, 54.2%; in the test with LOX IMVI melanoma, 36.4%; with SK-MEL-28 melanoma it was 66.8%.

For `COc1ccc(-c2nc(SCCC(C)C)nc(N/N=C\c3cccc([N+](=O)[O-])c3)c2C#N)cc1`, the growth was 38.7% with HCT-15 colon; 30.3% in the test with HT29 colon; -14% (active) in the test with SNB-75 CNS; 45.1% in the test with SNB-19 CNS; 8.23% (active) in the test on U251 CNS; 40.5% with PC-3 prostate. Also, the growth in the test with SK-MEL-5 melanoma was 71.1%; in the test on UACC-62 melanoma, 67.5%; in the test on LOX IMVI melanoma, 18.8%; with SK-MEL-28 melanoma, 67.5%.

As for `C=C(C)[C@@H]1CC=C2c3sc(-c4ccc(C)cc4)nc3C[C@@H](C)[C@]2(C)C1`, the growth in the test on HCT-15 colon is 104%; in the test on HT29 colon it was 98.8%; in the test with SNB-75 CNS, 87.4%; in the test with SNB-19 CNS it was 101%; in the test with U251 CNS, 97.5%; in the test with PC-3 prostate, 95.5%. Further, the growth in the test with SK-MEL-5 melanoma is 101%; with UACC-62 melanoma, 93.2%; with LOX IMVI melanoma it was 95.3%; with SK-MEL-28 melanoma it was 103%.

Turning to `COc1ccc(-c2c(N)n[nH]c2-c2ccc(Cl)cc2O)cc1OC`, the growth was 88.5% with HCT-15 colon; 111% with HT29 colon; 91.3% in the test on SNB-75 CNS; 97.7% in the test with SNB-19 CNS; 95.6% with U251 CNS; 86.3% with PC-3 prostate. Besides, the growth with SK-MEL-5 melanoma was 93.7%; in the test on UACC-62 melanoma, 76.3%; with LOX IMVI melanoma, 89.5%; in the test on SK-MEL-28 melanoma, 106%.

Regarding `CC(=O)C(C)Cc1cc2c(cc1C)C(C)(C)CCC2(C)C` (stereo not given), the growth in the test on HCT-15 colon is 96.7%; in the test with HT29 colon it was 93.3%; with SNB-75 CNS it was 96.4%; in the test with SNB-19 CNS it was 116%; in the test with U251 CNS it was 97.1%; in the test with PC-3 prostate, 77.4%. Moreover, the growth in the test on SK-MEL-5 melanoma was 103%; in the test on UACC-62 melanoma it was 99.4%; in the test with LOX IMVI melanoma, 90.7%; with SK-MEL-28 melanoma, 106%.

Consider `O=C(N=c1oc2ccccc2cc1-c1cc2ccccc2[nH]1)c1ccc(Cl)cc1`, for which the growth was 25.7% in the test on HCT-15 colon; 65.7% with HT29 colon; 53.6% in the test on SNB-75 CNS; 32.6% with SNB-19 CNS; 28.9% with U251 CNS; 27.2% in the test on PC-3 prostate. The growth with SK-MEL-5 melanoma was 96.1%; with UACC-62 melanoma, 63.1%; in the test with LOX IMVI melanoma, 60.5%; in the test on SK-MEL-28 melanoma, 95.3%.

On to `NC(=N\N=C/c1cccc([N+](=O)[O-])c1)/C(N)=N\N=C/c1cccc([N+](=O)[O-])c1`, for which the growth is 51.9% in the test on HCT-15 colon; 99.3% in the test on HT29 colon; 35.1% in the test on SNB-75 CNS; 105% in the test with SNB-19 CNS; 76.6% in the test with U251 CNS; 72.2% with PC-3 prostate. For the same compound, the growth in the test with SK-MEL-5 melanoma is 58.2%; with UACC-62 melanoma, 65%; in the test on LOX IMVI melanoma, 82%; in the test on SK-MEL-28 melanoma, 77.9%.

`Cc1ccc2nc(NC(=O)CSc3nc(Nc4ccc([N+](=O)[O-])cc4)c(C#N)c(-c4ccccc4)n3)sc2c1`: the growth with HCT-15 colon is 93.6%; with HT29 colon, 96.7%; in the test on SNB-75 CNS it was 85.6%; in the test with SNB-19 CNS, 93.9%; with U251 CNS, 93.2%; in the test on PC-3 prostate it was 93.8%. Besides, the growth was 98% in the test with SK-MEL-5 melanoma, 86% in the test with UACC-62 melanoma, 96.7% with LOX IMVI melanoma and 109% in the test with SK-MEL-28 melanoma.

For the compound `S=C(Cc1ccc2c(c1)CCCC2)N1CCOCC1`, the growth was 101% in the test with HCT-15 colon; 87.9% with HT29 colon; 95.1% with SNB-75 CNS; 102% in the test on SNB-19 CNS; 95.6% in the test with U251 CNS; 97.8% with PC-3 prostate. Besides, the growth in the test on SK-MEL-5 melanoma is 102%; in the test with UACC-62 melanoma it was 95.9%; in the test on LOX IMVI melanoma, 93.2%; in the test with SK-MEL-28 melanoma it was 102%.
